Compound activity deposited in PubChem BioAssay by several laboratories.
Hits are enriched below; roughly 27% of the tested compounds scored in any of these assays.
CYP2C19 act = cytochrome P450 2C19 (human) activation; P33261; recombinant CYP2C19, luciferin-H EGE luminescence; hits give high values; 0 = fully inhibited enzyme, 1 = untreated enzyme; activation factor at 5 µM; 96,000 tested, under 10 active; AID 1025;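 active means activation factor of at least 2 at 5 µM in the primary screen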;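 further: 0 = wells with 2.5 mM tranylcypromine and 1 = vehicle-only wells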
CYP2C9 inhib = human CYP2C9 inhibition. CYP2C9 Supersomes, luciferin-H conversion, luminescence. inhibition, % at 5 µM. 96,000 tested, 20% active. AID 777;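 active means blocking of liver enzyme CYP2C9 beyond about 50% at 5 µM, limit read from the data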
Target sequence (P11712 whole entry, looked up): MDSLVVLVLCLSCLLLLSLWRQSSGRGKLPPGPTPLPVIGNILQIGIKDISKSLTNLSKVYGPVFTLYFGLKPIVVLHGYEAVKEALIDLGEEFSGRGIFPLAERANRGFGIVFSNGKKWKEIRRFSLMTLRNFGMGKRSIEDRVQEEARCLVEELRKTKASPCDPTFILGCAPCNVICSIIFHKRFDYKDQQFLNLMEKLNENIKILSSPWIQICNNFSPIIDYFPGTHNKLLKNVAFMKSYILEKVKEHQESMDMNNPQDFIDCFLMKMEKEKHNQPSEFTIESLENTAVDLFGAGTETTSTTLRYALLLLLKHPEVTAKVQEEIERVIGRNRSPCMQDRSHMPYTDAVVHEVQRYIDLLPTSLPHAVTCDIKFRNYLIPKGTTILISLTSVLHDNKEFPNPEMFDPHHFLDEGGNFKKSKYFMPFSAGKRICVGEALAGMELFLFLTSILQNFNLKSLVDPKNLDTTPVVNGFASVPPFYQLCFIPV
CYP2C9 activ = activators of human CYP2C9; 96,000 tested, 1.4% active; P11712; activation factor at 5 µM; recombinant CYP2C9, luciferin-H conversion, luminescence; hits give high values; factor 1 = untreated enzyme, 0 = blocked; AID 1024;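 active means activation factor of 2 or more for CYP2C9 at a 5 µM dose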;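 further: 0 = sulfaphenazole-blocked wells and 1 = vehicle-only wells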
CYP2C19 inhib = human CYP2C19 inhibition. P33261. CYP2C19 Supersomes, luciferin-H EGE luminescence, 30 min. AID 778. inhibition, % at 5 µM. 96,000 tested, 21% active;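 active means CYP2C19 inhibition above a set limit at 5 µM in the primary screen, cut at about 50% in these data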;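 further: plate controls were negative control wells for no effect and 2.5 mM tranylcypromine positive control for full effect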
Cav3 T inh = human Cav3.2 channel inhibition, primary screen; 100,000 tested, 4% active; B-score at 10 µM; O95180; Cav3.2-expressing cells, Fluo-4 calcium fluorescence FDSS; hits give low values;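 active means single-dose well whose peak fluorescence ratio is a statistical outlier from its plate by either plate-standardised score or position-corrected B-score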
Starred values were filed as active, the others as inactive.

Screening CCOC(=O)C1=C(CSc2nc3c(cc2C#N)CN(C)CC3)OC(N)=C(C#N)C1c1ccccc1 (stereo not given) returned CYP2C19 act 0.6, CYP2C9 inhib 40.8, CYP2C9 activ 0.6, CYP2C19 inhib 42.6 and Cav3 T inh -0.468.
CO/N=C/NC(=O)c1c(OC)ccnc1Oc1cccc(C(F)(F)F)c1 was read as CYP2C19 act 0.4, CYP2C9 inhib 9.1, CYP2C9 activ 0.9, CYP2C19 inhib 58.3* and Cav3 T inh 2.03.
Screening CC(C)CC(=O)NC(=S)Nc1ccc(NC(=O)c2cccs2)cc1 returned CYP2C19 act 0.9, CYP2C9 inhib 11.8, CYP2C9 activ 0.9, CYP2C19 inhib 6.1 and Cav3 T inh -1.12.
Screening CCn1c(CSCc2ccc(F)cc2)nnc1SCC(=O)NCc1ccccc1 returned CYP2C19 act 0.6, CYP2C9 inhib 42.4, CYP2C9 activ 0.6, CYP2C19 inhib 40.7 and Cav3 T inh -1.16.
`CN(C)c1ccc(-c2nn3c(C4CCCCC4)nnc3s2)cc1` gave CYP2C19 act 0.5, CYP2C9 inhib 54.7*, CYP2C9 activ 0.5, CYP2C19 inhib 51.7* and Cav3 T inh -0.652.
`COC(C(=O)Nc1ccc(F)c(F)c1)c1ccccc1` (stereo not given) gave Cav3 T inh -0.0345.
Screening COc1ccc(-c2nnc(SCC(=O)N3c4ccccc4Sc4ccccc43)o2)cc1 returned Cav3 T inh -5.58*.
Screening CC1CCCN(CCC(=O)Nc2ccc3c(c2)CCC3)C1 (stereo not given) returned Cav3 T inh -0.365.
Screening CS(=O)(=O)Nc1ccc(N2CCCCC2)c(Cl)c1 returned CYP2C19 act 0.6, CYP2C9 inhib 33.2, CYP2C9 activ 0.7, CYP2C19 inhib 44.2 and Cav3 T inh 0.186.
`CCOc1ccc(-c2nnn(CC(=O)Nc3cc(OC)ccc3OC)n2)cc1OCC` gave CYP2C19 act 0.6, CYP2C9 inhib 16.1, CYP2C9 activ 0.8, CYP2C19 inhib 37.9 and Cav3 T inh 0.55.
`O=C(O)C(=O)Cc1c[nH]c2ccccc12` gave Cav3 T inh 0.659.
For CCOC(=O)c1cnc(-c2ccccc2)[nH]c1=O the results were CYP2C19 act 0.9, CYP2C9 inhib 54.8*, CYP2C9 activ 0.5, CYP2C19 inhib 10.8 and Cav3 T inh 0.337.
For COc1ccc(N2CSC3=C(C#N)C(c4cc(OC)c(OC)cc4OC)CC(=O)N3C2)c(OC)c1 (stereo not given) the results were CYP2C19 act 0.9, CYP2C9 inhib 33.6, CYP2C9 activ 0.7, CYP2C19 inhib 9.0 and Cav3 T inh 1.41.
Screening CCOc1ccc(C2N(c3ccc(F)cc3)C(=O)C3CCCN32)cc1OC (stereo not given) returned CYP2C19 act 0.3, CYP2C9 inhib 40.3, CYP2C9 activ 0.6, CYP2C19 inhib 65.9* and Cav3 T inh -0.284.
Screening COCCCn1c(=NC(=O)c2ccncc2)c(C#N)cc2c(=O)n3cccc(C)c3nc21 returned CYP2C19 act 0.3, CYP2C9 inhib 80.6*, CYP2C9 activ 0.2, CYP2C19 inhib 70.4* and Cav3 T inh -2.46.
For CCOC(=O)c1c(NC(=O)c2ccc(N3C(=O)C4C5C=CC(C5)C4C3=O)cc2)sc2c1CCCC2 (stereo not given) the results were CYP2C19 act 0.9, CYP2C9 inhib 66.3*, CYP2C9 activ 0.3, CYP2C19 inhib 13.8 and Cav3 T inh -2.36.
For Cc1ccc(S(=O)(=O)N2CCCN(S(=O)(=O)c3ccc(C)c(C)c3)CC2)cc1C the results were CYP2C19 act 0.9, CYP2C9 inhib -18.1, CYP2C9 activ 1.2 and CYP2C19 inhib 7.5.
`CCn1c(SCC(=O)Nc2oc(-c3ccccc3)c(-c3ccccc3)c2C#N)nnc1-c1ccco1` gave CYP2C19 act 0.1, CYP2C9 inhib 96.5*, CYP2C9 activ 0, CYP2C19 inhib 94.4* and Cav3 T inh -4.72*.
`CCOC(=O)CSc1nnc(-c2c[nH]c3ccccc23)n1CC` gave CYP2C19 act 0.2, CYP2C9 inhib 9.3, CYP2C9 activ 0.9, CYP2C19 inhib 76.5* and Cav3 T inh 0.478.
`O=C(Cc1cccs1)N1CCN(c2ccccn2)CC1` gave CYP2C19 act 0.5, CYP2C9 inhib 28.7, CYP2C9 activ 0.7, CYP2C19 inhib 52.1* and Cav3 T inh -0.642.
